Test results taken from PubChem BioAssay (EPA / NIEHS).
Calls of active or inactive are those of the source. The calls were made as follows: active = hit-call score of the fitted dose curve at least 0.9, where 1 is the maximum; inactive = score below 0.9.

How the values were obtained:
[1] = ATG_CRE_CIS: Attagene CIS-FACTORIAL HepG2 Assay for human cAMP Responsive Element (CRE) binding protein 3 (AID 2282926); settings: HepG2 CRE cis-reporter, Attagene multiplexed mRNA; actives raise or lower the signal
Method in brief: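 Cells carrying cis-regulated reporter constructs respond through their own endogenous factors. After 24 h treatment, RNA is reverse-transcribed, amplified, labelled and sized by capillary electrophoresis; up- and down-regulation are both scored against vehicle.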

[2] = biological target: CCAAT/enhancer-binding protein beta (Homo sapiens) (UniProt P17676); assay: ATG_C_EBP_CIS: Attagene CIS-FACTORIAL HepG2 Assay for human CCAAT/Enhancer Binding Protein (C/EBP) beta (AID 2282927); settings: HepG2 Attagene cis-factorial transcription factor reporter; actives raise or lower the signal
Method in brief: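 Endogenous transcription factor activity in human liver HepG2 cells is inferred from induction of a CEBPB-linked reporter mRNA. Exposure lasts 24 h; activity is fitted in both directions relative to DMSO.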

[3] = ATG_CMV_CIS: Attagene CIS-FACTORIAL HepG2 Assay for human CMV (Internal Marker) (AID 2282928); settings: HepG2 CMV promoter reporter, transcription factor profiling; actives raise or lower the signal;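 also: endpoint acts as a background internal control marker rather than a target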
Method in brief: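 Reporter transcripts from transfected HepG2 cells are isolated after 24 h of chemical dosing, reverse-transcribed and amplified. Fragments labeled with 6-FAM are cut with HpaI and quantified by capillary electrophoresis; DMSO defines baseline.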

[4] = biological target: Aryl hydrocarbon receptor (Homo sapiens) (UniProt P35869); assay: ATG_Ahr_CIS: Attagene CIS-FACTORIAL HepG2 Assay for human Aryl Hydrocarbon Receptor (Ahr) (AID 2282930); settings: HepG2 AhR cis-factorial reporter transcription; actives raise or lower the signal
Method in brief: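 Transient MRTU transfection of HepG2 → 24 h compound exposure → total RNA, oligo(dT) RT → PCR, 6-FAM extension, HpaI cut → CE fluorescence. DMSO = baseline; bidirectional curve fit.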

[5] = ATG_AP_1_CIS: Attagene CIS-FACTORIAL HepG2 Assay for human Activator Protein 1 (AP-1) (AID 2282931); settings: HepG2 Attagene cis-factorial AP-1 reporter mRNA; actives raise or lower the signal
Method in brief: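 Bidirectional concentration-response fitting against DMSO controls. Underlying signal: reporter mRNA from cis-promoter constructs in transiently transfected HepG2, measured after 24 h by RT-PCR and capillary electrophoresis.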

[6] = ATG_AP_2_CIS: Attagene CIS-FACTORIAL HepG2 Assay for human Activator Protein 2 (AP-2) (AID 2282932); settings: HepG2 AP-2 cis-reporter, Attagene transcription factor profiling; actives raise or lower the signal
Method in brief: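 Transiently transfected HepG2 cells are exposed to chemical for 24 h. Reporter transcripts are then measured as fluorescence following RT-PCR and capillary separation, and gain- or loss-of-signal is fitted relative to DMSO.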

[7] = ATG_BRE_CIS: Attagene CIS-FACTORIAL HepG2 Assay for human Bone Morphogenetic Protein (BMP) Response Element (BRE) (AID 2282933); settings: HepG2 BMP response element reporter, Attagene transcription factor profiling; actives raise or lower the signal
Method in brief: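 Endogenous transcription factor activity read in transiently transfected HepG2 cells after 24 h chemical exposure. Bidirectional curve fitting against DMSO; readout is reporter transcript level by RT-PCR with capillary electrophoresis of labelled products.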

[8] = biological target: Retinoic acid receptor alpha (Homo sapiens) (UniProt P10276); assay: ATG_DR5_RAR_CIS: Attagene CIS-FACTORIAL HepG2 Assay for human Retinoic Acid Receptor Alpha (RARE), DR5 submotif (AID 2282934); settings: HepG2 Attagene cis-factorial RARE DR5 reporter, mRNA; actives raise or lower the signal;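 as to AC50: reporter responds to endogenous RAR alpha beta and gamma in HepG2 not RARA alone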
Method in brief: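 Transient MRTU transfection of HepG2; 24 h compound treatment; TriZol RNA, oligo(dT) RT, PCR, FAM labelling, capillary electrophoresis. Bidirectional fit vs DMSO. Endogenous TF activity at DR5 RARE.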

[9] = biological target: Transcription factor E2F1 (Homo sapiens) (UniProt Q01094); assay: ATG_E2F_CIS: Attagene CIS-FACTORIAL HepG2 Assay for human E2F Transcription Factor 1 (AID 2282935); settings: HepG2 Attagene cis-reporter, E2F reporter RNA transcripts; actives raise or lower the signal
Method in brief: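 Fluorescent RT-PCR products, digested with HpaI for 2 h at 37 C, are separated by capillary electrophoresis. Source RNA comes from transfected HepG2 cultures treated for 24 h.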

[10] = ATG_E_Box_CIS: Attagene CIS-FACTORIAL HepG2 Assay for human Enhancer Box (E-box) (AID 2282936); settings: HepG2 E-box cis-reporter transcription, actives raise or lower the signal
Method in brief: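 Fluorescent reporter fragments separated by capillary electrophoresis gave the signal; mRNA came from HepG2 cells transfected with cis-element reporters and treated 24 h. Curves fitted bidirectionally relative to DMSO controls.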

[11] = ATG_M_61_CIS: Attagene CIS-FACTORIAL HepG2 Assay for M61 Transcription Factor (Internal Marker) (AID 2282937); settings: HepG2 Attagene CIS-FACTORIAL M61 internal marker reporter; actives raise or lower the signal
Method in brief: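 Fluorescence from labelled cDNA fragments, separated by capillary electrophoresis, quantifies reporter induction. HepG2 cells bearing transiently transfected cis-promoter MRTUs were incubated with test chemical for 24 h; DMSO defined baseline for gain/loss fitting.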

[12] = ATG_EGR_CIS: Attagene CIS-FACTORIAL HepG2 Assay for human Early Growth Response 1 (EGR1) (AID 2282938); settings: HepG2 Attagene CIS-FACTORIAL EGR reporter mRNA; actives raise or lower the signal
Method in brief: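 Cell-based multiplex transcription assay: HepG2 carrying transfected cis-element reporter units, 24 h chemical treatment. Fluorescence from capillary electrophoresis of RT-PCR products gives mRNA levels; fitting is bidirectional relative to DMSO.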

[13] = ATG_M_19_CIS: Attagene CIS-FACTORIAL HepG2 Assay for M19 Transcription Factor (Internal Marker) (AID 2282939); settings: HepG2 Attagene CIS-FACTORIAL M19 internal marker reporter; actives raise or lower the signal
Method in brief: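 Internal marker readout, fitted in both directions against DMSO, from HepG2 cells carrying transfected cis-element reporter constructs; RT-PCR and capillary electrophoresis of reporter mRNA after 24 h exposure.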

[14] = ATG_Ets_CIS: Attagene CIS-FACTORIAL HepG2 Assay for human Erythroblast Transformation Specific (ETS) (AID 2282941); settings: HepG2 ETS cis-reporter transcription, actives raise or lower the signal
Method in brief: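 Bidirectional fit versus DMSO of reporter mRNA signal, detected by RT-PCR and capillary electrophoresis in HepG2 cells transiently transfected with cis-element reporters and dosed 24 h.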

[15] = biological target: Hepatocyte nuclear factor 3-beta (Homo sapiens) (UniProt Q9Y261); assay: ATG_FoxA2_CIS: Attagene CIS-FACTORIAL HepG2 Assay for human Forkhead box A2 (FOXA2) (AID 2282942); settings: HepG2 cis-reporter transcription factor activity, 24 h; actives raise or lower the signal
Method in brief: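 In transiently transfected human HepG2 cells, promoter-driven reporter mRNA levels after 24 h chemical exposure are determined via RT-PCR with capillary electrophoresis. DMSO serves as baseline for bidirectional fitting.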

[16] = ATG_FoxO_CIS: Attagene CIS-FACTORIAL HepG2 Assay for human Forkhead box O (FoxO) (AID 2282943); settings: HepG2 Attagene cis-reporter, FoxO element, mRNA; actives raise or lower the signal
Method in brief: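 HepG2, transient MRTU transfection (cis element, endogenous TFs). Dose 24 h. TriZol RNA → oligo(dT) RT → PCR → 6-FAM primer extension → HpaI cut → CE. Gain/loss vs DMSO.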

[17] = ATG_GATA_CIS: Attagene CIS-FACTORIAL HepG2 Assay for human GATA Binding Protein (AID 2282944); settings: HepG2 GATA cis-element reporter, Attagene multiplex mRNA; actives raise or lower the signal
Method in brief: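 Reporter transcripts from a GATA cis-regulated unit, among multiplexed reporters in transfected HepG2 cells, were measured by RT-PCR with capillary electrophoresis after 24 h dosing. Induction or loss scored relative to DMSO.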

[18] = ATG_GLI_CIS: Attagene CIS-FACTORIAL HepG2 Assay for human Zinc Finger Protein GLI1 (AID 2282945); settings: HepG2, Attagene cis-factorial reporter mRNA, GLI element; actives raise or lower the signal
Method in brief: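 Bidirectional curve fits relative to DMSO, using reporter mRNA levels from RT-PCR plus capillary electrophoresis. Cells were HepG2 transiently carrying cis-regulated reporter constructs, harvested 24 h after dosing.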

[19] = ATG_ERE_CIS: Attagene CIS-FACTORIAL HepG2 Assay for Estrogen Response Element (ERE) (AID 2282940); settings: HepG2 ERE cis-reporter, Attagene RNA transcript; actives raise or lower the signal
Method in brief: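 After 24 h compound treatment, RNA from transfected HepG2 cells was reverse-transcribed, reporter cDNA PCR-amplified, FAM-labelled, HpaI-cut and resolved by capillary electrophoresis. ERE-driven cis reporter transcripts reflect endogenous factors; gain or loss scored against DMSO.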

Measured: AC50

Sequence of Retinoic acid receptor alpha (Homo sapiens) (P10276 whole entry, looked up): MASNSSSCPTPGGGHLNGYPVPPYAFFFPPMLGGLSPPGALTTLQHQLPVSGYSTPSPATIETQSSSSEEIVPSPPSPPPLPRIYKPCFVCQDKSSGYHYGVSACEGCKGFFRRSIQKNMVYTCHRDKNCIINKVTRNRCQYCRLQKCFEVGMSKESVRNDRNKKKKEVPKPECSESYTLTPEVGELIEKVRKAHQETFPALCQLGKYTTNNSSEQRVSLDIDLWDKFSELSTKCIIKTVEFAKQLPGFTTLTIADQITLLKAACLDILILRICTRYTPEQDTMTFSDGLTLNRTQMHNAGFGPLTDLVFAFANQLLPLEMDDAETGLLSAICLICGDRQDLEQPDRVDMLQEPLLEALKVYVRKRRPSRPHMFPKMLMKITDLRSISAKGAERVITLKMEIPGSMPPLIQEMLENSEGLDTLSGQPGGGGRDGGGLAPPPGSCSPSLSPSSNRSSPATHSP
Sequence of Hepatocyte nuclear factor 3-beta (Homo sapiens) (Q9Y261 whole entry, looked up): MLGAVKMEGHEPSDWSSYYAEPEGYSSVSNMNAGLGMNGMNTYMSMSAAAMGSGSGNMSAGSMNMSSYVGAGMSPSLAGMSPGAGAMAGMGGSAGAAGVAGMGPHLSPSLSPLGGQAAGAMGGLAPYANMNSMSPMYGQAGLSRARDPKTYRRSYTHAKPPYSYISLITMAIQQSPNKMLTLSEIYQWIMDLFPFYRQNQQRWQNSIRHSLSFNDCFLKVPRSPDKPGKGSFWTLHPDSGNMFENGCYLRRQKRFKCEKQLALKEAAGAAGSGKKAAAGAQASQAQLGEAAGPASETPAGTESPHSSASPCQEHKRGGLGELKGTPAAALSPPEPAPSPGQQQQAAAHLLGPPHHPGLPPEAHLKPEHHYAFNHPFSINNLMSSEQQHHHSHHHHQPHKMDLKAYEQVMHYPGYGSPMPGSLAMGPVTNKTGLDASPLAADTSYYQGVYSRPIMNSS
Sequence of CCAAT/enhancer-binding protein beta (Homo sapiens) (P17676 whole entry, looked up): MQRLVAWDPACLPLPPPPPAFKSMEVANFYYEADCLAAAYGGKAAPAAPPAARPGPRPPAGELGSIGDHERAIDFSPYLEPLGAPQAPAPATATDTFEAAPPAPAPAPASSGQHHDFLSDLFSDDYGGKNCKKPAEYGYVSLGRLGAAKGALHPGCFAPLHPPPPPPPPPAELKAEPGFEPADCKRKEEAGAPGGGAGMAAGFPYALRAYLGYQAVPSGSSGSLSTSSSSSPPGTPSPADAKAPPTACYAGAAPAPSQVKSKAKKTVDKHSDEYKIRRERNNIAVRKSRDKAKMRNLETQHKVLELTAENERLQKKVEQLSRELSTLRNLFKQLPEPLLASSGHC
Sequence of Transcription factor E2F1 (Homo sapiens) (Q01094 whole entry, looked up): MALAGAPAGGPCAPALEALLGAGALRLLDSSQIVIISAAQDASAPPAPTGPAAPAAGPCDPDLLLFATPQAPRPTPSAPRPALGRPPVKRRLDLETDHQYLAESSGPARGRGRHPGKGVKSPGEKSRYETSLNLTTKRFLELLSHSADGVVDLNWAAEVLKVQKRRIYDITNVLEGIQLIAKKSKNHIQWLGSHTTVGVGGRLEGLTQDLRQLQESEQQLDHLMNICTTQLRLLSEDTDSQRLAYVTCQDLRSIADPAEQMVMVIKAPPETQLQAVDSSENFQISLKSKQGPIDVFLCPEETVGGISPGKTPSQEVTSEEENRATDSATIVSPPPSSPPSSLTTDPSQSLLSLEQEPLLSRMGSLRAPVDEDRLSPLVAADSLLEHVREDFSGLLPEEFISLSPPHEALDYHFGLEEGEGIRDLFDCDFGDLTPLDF
Sequence of Aryl hydrocarbon receptor (Homo sapiens) (P35869 whole entry, looked up): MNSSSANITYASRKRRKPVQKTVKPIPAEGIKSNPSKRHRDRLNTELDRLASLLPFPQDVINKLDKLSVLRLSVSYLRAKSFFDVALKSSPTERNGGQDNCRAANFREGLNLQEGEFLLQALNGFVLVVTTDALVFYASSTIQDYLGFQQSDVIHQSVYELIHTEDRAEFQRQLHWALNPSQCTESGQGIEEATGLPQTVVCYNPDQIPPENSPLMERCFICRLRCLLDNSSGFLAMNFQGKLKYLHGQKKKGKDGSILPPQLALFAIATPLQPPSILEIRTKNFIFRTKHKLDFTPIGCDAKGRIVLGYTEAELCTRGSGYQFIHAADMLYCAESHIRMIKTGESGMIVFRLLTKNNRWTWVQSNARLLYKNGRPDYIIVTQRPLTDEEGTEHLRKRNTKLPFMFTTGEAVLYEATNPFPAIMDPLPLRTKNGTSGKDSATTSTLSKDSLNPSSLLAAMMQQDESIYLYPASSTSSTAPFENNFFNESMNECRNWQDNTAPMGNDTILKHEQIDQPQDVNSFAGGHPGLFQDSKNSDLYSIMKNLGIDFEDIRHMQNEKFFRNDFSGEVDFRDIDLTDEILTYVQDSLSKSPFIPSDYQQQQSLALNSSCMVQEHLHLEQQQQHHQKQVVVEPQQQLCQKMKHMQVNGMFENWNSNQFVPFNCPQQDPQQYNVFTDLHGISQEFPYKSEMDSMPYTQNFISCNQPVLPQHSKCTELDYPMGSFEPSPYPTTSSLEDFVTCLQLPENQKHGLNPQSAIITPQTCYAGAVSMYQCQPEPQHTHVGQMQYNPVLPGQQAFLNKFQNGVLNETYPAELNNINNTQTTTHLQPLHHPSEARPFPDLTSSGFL

O=C(O)CNc1ccccc1
active: [4] 15.1 µM
inactive: [1] | [2] | [3] | [5] | [6] | [7] | [8] | [9] | [10] | [11] | [12] | [13] | [14] | [15] | [16] | [17] | [18]

COc1ccc(CCO)cc1
inactive: [1] | [2] | [3] | [4] | [5] | [6] | [7] | [8] | [9] | [10] | [11] | [12] | [13] | [15] | [16] | [17] | [18]

Cc1ccc(S(=O)(=O)Oc2ccc(N=Nc3ccc(-c4ccc(N=Nc5c(O)ccc6cc(S(=O)(=O)O)cc(S(=O)(=O)O)c56)c(C)c4)cc3C)cc2)cc1
inactive: [1] | [2] | [3] | [5] | [6] | [9] | [10] | [11] | [12] | [13] | [14] | [15] | [16] | [17] | [18]
active: [4] 30.1 µM | [7] 7.56 µM

O=C(O)COCC(=O)O
inactive: [1] | [2] | [3] | [4] | [5] | [6] | [7] | [9] | [10] | [11] | [12] | [13] | [14] | [15] | [16] | [17] | [18]

CC(C)(CO)[C@@H](O)C(=O)NCCC(=O)O
inactive: [1] | [2] | [3] | [4] | [5] | [6] | [7] | [8] | [9] | [10] | [11] | [12] | [13] | [19] | [14] | [15] | [16] | [18]

COc1ccc(CCN2CCC(Nc3nc4ccccc4n3Cc3ccc(F)cc3)CC2)cc1
inactive: [1] | [2] | [3] | [4] | [5] | [6] | [7] | [8] | [9] | [10] | [11] | [12] | [13] | [14] | [15] | [16] | [17] | [18]

CC[N+](C)(CC)CC
inactive: [1] | [2] | [3] | [4] | [5] | [6] | [7] | [8] | [9] | [10] | [11] | [12] | [13] | [14] | [15] | [16] | [17] | [18]

O=C(CS)OCCOC(=O)CS
active: [3] 72.7 µM | [4] 24.9 µM | [5] 58.7 µM | [6] 100 µM | [8] 27.5 µM | [10] 58.7 µM
inactive: [1] | [2] | [7] | [9] | [11] | [12] | [13] | [14] | [15] | [16] | [17] | [18]
